# Reference: PubChem BioAssay (EPA / NIEHS)
# Inconclusive results are not listed. The source made the active and inactive calls. How the source made its calls, unless noted: active means hit-call score of the fitted dose curve at least 0.9, where 1 is the maximum; inactive means score below 0.9.
# Assays:
# [1] = ATG_TCF_b_cat_CIS: Attagene CIS-FACTORIAL HepG2 Assay for human T-Cell-Factor with beta-catenin (TCF/b-cat) (AID 2282965); conditions: HepG2 TCF/beta-catenin cis-reporter transcription, actives raise or lower the signal
# Procedure, shortened: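 Cells of the HepG2 line carry transiently transfected reporter units whose promoters respond to endogenous factors. Twenty-four hours post-dosing, reporter mRNA induction is measured by fluorescent RT-PCR and capillary electrophoresis, with DMSO as baseline.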
# [2] = ATG_TAL_CIS: Attagene CIS-FACTORIAL HepG2 Assay for human TAL Basal Promoter (AID 2282966); conditions: HepG2 Attagene cis-factorial TAL promoter reporter; actives raise or lower the signal;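 further: background control endpoint measuring basal TAL promoter reporter mRNA not a specific factor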
# Procedure, shortened: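 After 24 hours of chemical exposure, transfected HepG2 cells yielded RNA that was converted to 6-FAM-labelled, HpaI-digested reporter fragments for capillary electrophoresis. Values derive from bidirectional fitting against DMSO controls.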
# [3] = ATG_TGFb_CIS: Attagene CIS-FACTORIAL HepG2 Assay for human Transforming Growth Factor (TGF) (AID 2282967); conditions: HepG2 Attagene CIS TGFb reporter, mRNA transcription; actives raise or lower the signal
# Procedure, shortened: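 Multiplexed cis-reporter HepG2 system, 24 h treatment; mRNA induction read by fluorescence after RT-PCR and CE; DMSO negative control, bidirectional curve fitting.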
# [4] = ATG_VDRE_CIS: Attagene CIS-FACTORIAL HepG2 Assay for human Vitamin D Receptor Element (VDRE) (AID 2282968); conditions: HepG2 VDRE cis-reporter transcription, actives raise or lower the signal
# Procedure, shortened: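 Transient MRTU transfection of HepG2, 24 h compound exposure. Readout: reporter transcripts via RT-PCR and capillary electrophoresis, fluorescence. Bidirectional fit vs DMSO.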
# [5] = biological target: Estrogen receptor (Homo sapiens) (UniProt P03372); experiment: ATG_ERa_TRANS: Attagene TRANS-FACTORIAL HepG2 Assay for human Estrogen Receptor alpha (ERa) (AID 2282970; active means hit-call score of the fitted dose curve at least 0.9, where 1 is the maximum); conditions: HepG2 Attagene TRANS ERa GAL4 reporter, mRNA
# Procedure, shortened: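 Liver-derived HepG2 cells expressing chimeric nuclear receptor-Gal4 proteins from transient transfection were exposed for 24 hours. Gain of reporter mRNA signal versus DMSO, read by capillary electrophoresis of FAM-labelled PCR products, was recorded.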
# [6] = biological target: X-box-binding protein 1 (Homo sapiens) (UniProt P17861); experiment: ATG_Xbp1_CIS: Attagene CIS-FACTORIAL HepG2 Assay for human X-box Binding Protein 1 (XBP1) (AID 2282972); conditions: HepG2 XBP1 cis-element reporter, Attagene multiplex; actives raise or lower the signal
# Procedure, shortened: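 Reporter transcripts were quantified by RT-PCR with fluorescent primer extension and capillary electrophoresis after 24 h chemical exposure. Cells: transiently transfected HepG2 carrying cis-regulated reporter constructs; data fitted bidirectionally relative to DMSO.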
# [7] = biological target: Nuclear receptor subfamily 1 group I member 3 (Homo sapiens) (UniProt Q14994); experiment: ATG_CAR_TRANS: Attagene TRANS-FACTORIAL HepG2 Assay for human Constitutive Androstane Receptor (CAR) (AID 2282969; active means hit-call score of the fitted dose curve at least 0.9, where 1 is the maximum;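 further: activators raise reporter mRNA above DMSO so AC50 marks induction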); conditions: HepG2 Attagene TRANS-FACTORIAL CAR reporter
# Procedure, shortened: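 Transiently transfected HepG2, multiplex TRANS reporters (CAR-Gal4 chimera driving GAL4-UAS reporter). 24 h dosing. Readout: reporter transcript by RT-PCR + capillary electrophoresis, fluorescence intensity; positive direction vs DMSO.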
# [8] = ATG_M_19_TRANS: Attagene TRANS-FACTORIAL HepG2 Assay for M19 Transcription Factor (Internal Marker) (AID 2282974; active means hit-call score of the fitted dose curve at least 0.9, where 1 is the maximum); conditions: HepG2 Attagene TRANS-FACTORIAL M19 internal marker reporter
# Procedure, shortened: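 HepG2 transiently transfected with GAL4-UAS multiplex reporter constructs, exposed 24 h; reporter RNA quantified by RT-PCR, 6-FAM labeling, HpaI digestion and capillary electrophoresis; internal background marker fitted upward versus DMSO.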
# [9] = ATG_GAL4_TRANS: Attagene TRANS-FACTORIAL HepG2 Assay for GAL4 (Internal Marker) (AID 2282976; active means hit-call score of the fitted dose curve at least 0.9, where 1 is the maximum); conditions: HepG2 Attagene TRANS GAL4 internal marker reporter
# Procedure, shortened: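 First, HepG2 cells were transfected with reporter units under GAL4-UAS control. Next, they were treated with chemical for 24 h. Finally, RNA was reverse-transcribed, PCR-amplified, FAM-labelled and resolved by capillary electrophoresis, with induction scored against DMSO.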
# [10] = biological target: Steroid hormone receptor ERR1 (Homo sapiens) (UniProt P11474); experiment: ATG_ERRa_TRANS: Attagene TRANS-FACTORIAL HepG2 Assay for human Estrogen-Related Receptor alpha (ERRa) (AID 2282971; active means hit-call score of the fitted dose curve at least 0.9, where 1 is the maximum); conditions: HepG2 Attagene TRANS reporter, ERRa transactivation
# Procedure, shortened: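 Reporter transcript induction was quantified by RT-PCR and capillary electrophoresis of FAM-labelled, HpaI-cut products after 24 h treatment of HepG2 cells carrying transiently transfected GAL4-UAS reporter units and an exogenous ERRa-Gal4 fusion; activity scored as increase over DMSO.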
# Estrogen receptor (Homo sapiens), sequence (P03372 whole entry, looked up, the tested form may be a part): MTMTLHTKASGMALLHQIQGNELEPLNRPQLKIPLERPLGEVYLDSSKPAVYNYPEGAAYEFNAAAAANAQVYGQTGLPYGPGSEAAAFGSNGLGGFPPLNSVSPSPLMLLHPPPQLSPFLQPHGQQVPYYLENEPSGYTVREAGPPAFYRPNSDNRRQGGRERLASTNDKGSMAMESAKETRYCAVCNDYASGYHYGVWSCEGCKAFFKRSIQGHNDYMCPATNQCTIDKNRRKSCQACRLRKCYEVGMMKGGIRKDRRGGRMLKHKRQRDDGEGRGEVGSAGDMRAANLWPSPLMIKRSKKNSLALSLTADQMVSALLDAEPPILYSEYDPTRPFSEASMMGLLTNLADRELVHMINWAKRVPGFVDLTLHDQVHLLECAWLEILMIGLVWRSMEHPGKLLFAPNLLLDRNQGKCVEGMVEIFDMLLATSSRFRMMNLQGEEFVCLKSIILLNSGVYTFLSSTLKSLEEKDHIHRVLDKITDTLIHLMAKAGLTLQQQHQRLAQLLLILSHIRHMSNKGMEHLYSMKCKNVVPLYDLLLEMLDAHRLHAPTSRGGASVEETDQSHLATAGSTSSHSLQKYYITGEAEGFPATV
# Steroid hormone receptor ERR1 (Homo sapiens), sequence (P11474 whole entry, looked up, the tested form may be a part): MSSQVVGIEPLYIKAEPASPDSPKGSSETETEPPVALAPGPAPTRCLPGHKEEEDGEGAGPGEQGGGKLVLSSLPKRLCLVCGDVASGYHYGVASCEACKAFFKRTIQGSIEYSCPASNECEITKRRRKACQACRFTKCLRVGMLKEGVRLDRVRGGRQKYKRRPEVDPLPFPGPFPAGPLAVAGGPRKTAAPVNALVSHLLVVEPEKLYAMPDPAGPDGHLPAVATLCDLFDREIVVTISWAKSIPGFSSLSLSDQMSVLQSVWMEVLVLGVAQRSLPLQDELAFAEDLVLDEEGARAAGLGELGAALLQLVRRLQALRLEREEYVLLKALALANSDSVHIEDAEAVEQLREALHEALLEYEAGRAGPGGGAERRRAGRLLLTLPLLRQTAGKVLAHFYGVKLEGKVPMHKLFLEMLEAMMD
# Nuclear receptor subfamily 1 group I member 3 (Homo sapiens), sequence (Q14994 whole entry, looked up, the tested form may be a part): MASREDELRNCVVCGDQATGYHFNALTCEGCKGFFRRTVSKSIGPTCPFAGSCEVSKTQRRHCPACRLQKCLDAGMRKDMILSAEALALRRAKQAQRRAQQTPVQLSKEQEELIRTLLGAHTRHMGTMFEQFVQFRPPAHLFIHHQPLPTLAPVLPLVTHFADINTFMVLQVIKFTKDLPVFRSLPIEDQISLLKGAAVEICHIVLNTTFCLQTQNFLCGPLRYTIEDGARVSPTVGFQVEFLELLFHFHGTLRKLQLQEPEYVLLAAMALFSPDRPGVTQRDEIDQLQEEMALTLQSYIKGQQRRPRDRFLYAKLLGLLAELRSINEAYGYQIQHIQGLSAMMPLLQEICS
# X-box-binding protein 1 (Homo sapiens), sequence (P17861 whole entry, looked up): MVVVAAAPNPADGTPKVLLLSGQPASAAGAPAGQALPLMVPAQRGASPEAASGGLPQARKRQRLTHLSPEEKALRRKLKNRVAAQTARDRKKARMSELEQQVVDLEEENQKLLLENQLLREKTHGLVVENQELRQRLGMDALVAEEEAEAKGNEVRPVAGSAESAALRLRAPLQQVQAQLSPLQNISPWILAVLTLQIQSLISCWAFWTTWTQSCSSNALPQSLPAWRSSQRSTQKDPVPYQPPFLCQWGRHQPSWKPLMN
structure (smiles),measurement,setting,value
CC(C)c1ccc(C(=O)N=C(N)N)cc1S(C)(=O)=O,outcome,[1],inactive
same,outcome,[2],inactive
same,outcome,[3],inactive
same,outcome,[4],inactive
same,AC50,[5],68.6 µM (active)
same,outcome,[6],inactive
CCCCCCC(=O)OCC,outcome,[1],inactive
same,outcome,[2],inactive
same,outcome,[3],inactive
same,outcome,[4],inactive
same,outcome,[7],inactive
same,AC50,[5],17.6 µM (active)
same,outcome,[6],inactive
same,outcome,[8],inactive
COCCOCCOC,outcome,[1],inactive
same,outcome,[2],inactive
same,outcome,[3],inactive
same,outcome,[4],inactive
same,outcome,[5],inactive
same,outcome,[6],inactive
same,outcome,[8],inactive
same,outcome,[9],inactive
Cc1ccc(Cl)cc1,outcome,[1],inactive
same,outcome,[2],inactive
same,outcome,[3],inactive
same,outcome,[4],inactive
same,outcome,[5],inactive
same,outcome,[6],inactive
same,outcome,[8],inactive
CCCCCCCCCCO,AC50,[1],166 µM (active)
same,outcome,[2],inactive
same,outcome,[3],inactive
same,outcome,[4],inactive
same,outcome,[5],inactive
same,AC50,[6],160 µM (active)
CCCCCCCC=O,outcome,[1],inactive
same,outcome,[2],inactive
same,outcome,[3],inactive
same,outcome,[4],inactive
same,outcome,[5],inactive
same,outcome,[6],inactive
Nc1ccccc1N,outcome,[1],inactive
same,outcome,[2],inactive
same,outcome,[3],inactive
same,AC50,[4],34.8 µM (active)
same,outcome,[7],inactive
same,outcome,[5],inactive
same,AC50,[6],51.8 µM (active)
c1cc(-c2ccncc2)ccn1,outcome,[1],inactive
same,outcome,[2],inactive
same,outcome,[3],inactive
same,outcome,[4],inactive
same,outcome,[5],inactive
same,outcome,[6],inactive
same,outcome,[8],inactive
same,outcome,[9],inactive
CCCCN(CCCC)CCCC,outcome,[1],inactive
same,outcome,[2],inactive
same,outcome,[3],inactive
same,outcome,[4],inactive
same,outcome,[5],inactive
same,outcome,[6],inactive
Cc1ccccc1Cl,outcome,[1],inactive
same,outcome,[2],inactive
same,outcome,[3],inactive
same,outcome,[5],inactive
same,outcome,[6],inactive
Nc1ccc2c(c1)C(=O)c1ccccc1C2=O,outcome,[1],inactive
same,outcome,[2],inactive
same,outcome,[3],inactive
same,outcome,[7],inactive
same,AC50,[5],13.6 µM (active)
same,outcome,[6],inactive
COc1cccc2c1C(=O)c1c(O)c3c(c(O)c1C2=O)C[C@@](O)(C(=O)CO)C[C@@H]3O[C@H]1C[C@H](N)[C@H](O)[C@H](C)O1,AC50,[1],1.26 µM (active)
same,outcome,[2],inactive
same,outcome,[3],inactive
same,outcome,[5],inactive
same,outcome,[10],inactive
same,AC50,[6],0.0821 µM (active)
same,outcome,[8],inactive
CCNc1cccc(C)c1,outcome,[1],inactive
same,outcome,[2],inactive
same,outcome,[3],inactive
same,outcome,[7],inactive
same,outcome,[6],inactive
FC(F)(F)C(F)(F)C(F)(F)C(F)(F)C(F)(F)C(F)(F)CCI,outcome,[1],inactive
same,outcome,[2],inactive
same,outcome,[3],inactive
same,outcome,[7],inactive
same,outcome,[5],inactive
same,outcome,[6],inactive
COc1cc(/C=C/C(=O)CC(=O)/C=C/c2ccc(O)c(OC)c2)ccc1O,AC50,[1],27.4 µM (active)
same,outcome,[2],inactive
same,outcome,[3],inactive
same,outcome,[5],inactive
same,outcome,[10],inactive
same,AC50,[6],33.4 µM (active)
same,outcome,[8],inactive
CCCCCC(=O)O,outcome,[1],inactive
same,outcome,[2],inactive
same,outcome,[3],inactive
same,outcome,[5],inactive
same,outcome,[10],inactive
same,outcome,[6],inactive
same,outcome,[8],inactive
COc1ccc2c(c1)c(CC(=O)O)c(C)n2C(=O)c1ccc(Cl)cc1,outcome,[1],inactive
same,outcome,[2],inactive
same,outcome,[3],inactive
same,outcome,[4],inactive
same,outcome,[6],inactive
same,outcome,[8],inactive
Cc1ccc(C)c(C)c1,outcome,[1],inactive
same,outcome,[2],inactive
same,outcome,[3],inactive
same,outcome,[7],inactive
same,outcome,[5],inactive
same,outcome,[6],inactive
same,outcome,[8],inactive
O=c1c(O)c(-c2ccc(O)c(O)c2)oc2cc(O)cc(O)c12,outcome,[1],inactive
same,outcome,[2],inactive
same,outcome,[3],inactive
same,outcome,[7],inactive
same,AC50,[5],14.9 µM (active)
same,outcome,[6],inactive
same,outcome,[8],inactive
COc1ccc(S(=O)(=O)N2C(=O)[C@@](c3ccccc3OC)(N3C[C@H](O)C[C@H]3C(=O)N(C)C)c3cc(Cl)ccc32)c(OC)c1,AC50,[1],42.1 µM (active)
same,AC50,[2],177 µM (active)
same,AC50,[3],145 µM (active)
same,AC50,[4],19.8 µM (active)
same,AC50,[6],69.5 µM (active)
same,outcome,[8],inactive
C[Si]1(C)O[Si](C)(C)O[Si](C)(C)O[Si](C)(C)O1,outcome,[1],inactive
same,outcome,[2],inactive
same,outcome,[3],inactive
same,outcome,[7],inactive
same,AC50,[5],38.8 µM (active)
same,outcome,[6],inactive
same,outcome,[8],inactive
CNC(=O)[C@H]1O[C@@H](n2cnc3c(NCc4cc(Cl)ccc4OCc4cc(C)no4)ncnc32)[C@H](O)[C@@H]1N,outcome,[1],inactive
same,outcome,[2],inactive
same,outcome,[3],inactive
same,outcome,[4],inactive
same,outcome,[6],inactive
same,outcome,[9],inactive
